According to PubChem BioAssay (NCI):
Values joined by “and” are separate entries in the source; they are usually repeats but may differ in a detail not shown here. Equal values may be shown once. About 83,000 compounds went through this panel and 20% of them were active in at least one assay; those are over-represented in the sample as a whole.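 Plates (96-well) were seeded with cells, treated with compound at one concentration, and incubated for 48 hours before percent growth was determined.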 Active and inactive are the calls of the source. The calls were made as follows: active = growth percent below 10; inactive = the rest.

tested on: MDA-MB-468 breast; assay: NCI-60 one-dose screen, 48 h (100 = growth as untreated, 0 = no growth, -100 = all killed); details: 10 µM unless noted

Structure (SMILES)	growth
Cc1ccc(CCC(=O)Nc2ncc(Cc3cc(Cl)ccc3Cl)s2)o1	7.55% (active)
CCOc1ccc(C(=O)NCC(C)C)cc1	105% (inactive)
CC(=O)OCc1cc(-c2nc3ccccc3[nH]c2=O)nn1-c1ccc(Cl)cc1	89.3% (inactive)
N#Cc1c(NC(=O)c2ccc(F)c(Cl)c2)sc2c1CCC(=O)C2	-20% (active)
COc1ccc(C(=O)c2cc(OC)c(OC)c(OC)c2)cc1/C=C/C(=O)c1ccc(F)cc1	90.4% (inactive)
CCN1CCN(c2ccc(Nc3ncc4ccc5ncn(C(C)C)c5c4n3)nc2)CC1	-41.3% (active)
O=CN1CCCCC1	95.6% (inactive)
Cc1ccc(-c2csc3nc(C)c(CCCl)c(=O)n23)cc1	83.6% (inactive)
COc1ccc(-c2nc(Nc3ccc(F)cc3)nc(Nc3ccc4c(c3)nc(C)n4Cc3ccccc3)n2)cc1	28.4% (inactive)
NS(=O)(=O)c1ccc(CCN2C(=O)/C(=C\c3ccc(Cl)cc3)C=C2c2ccc3ccccc3c2)cc1	91% (inactive)
O=C(O)C(Cc1ccccc1)N1C(=O)/C(=C/C(Cl)=C/c2ccc([N+](=O)[O-])cc2)SC1=S (stereo not given)	-12.8% (active)
C#C[C@]1(O)CC[C@H]2[C@@H]3CC=C4c5nc(Nc6ncccn6)sc5CC[C@]4(C)[C@H]3CC[C@@]21C	75.5% (inactive)
COc1ccc(/C=C/C(=O)CCC(=O)O)cc1OC	113% (inactive)
NS(=O)(=O)c1cccc(Nc2nc(SCC(=O)c3ccc(Cl)cc3)nc3ccccc23)c1	80.1% (inactive)
CCCCSc1ccc2nc(-c3ccc(OCCCN=C(N)N)cc3)cn2c1	35.6% (inactive)
CCCCCCCCCc1ccc(OCCOCCOCCOCCOCCOCCOCCOCCOCCO)cc1	-11.7% (active)
COc1cccc(CNc2cccc3cn[nH]c23)c1O	80.6% (inactive)
CC(=O)N(CC(O)CO)c1c(I)c(C(=O)NCCO)c(I)c(C(=O)NCC(O)CO)c1I (stereo not given)	110% (inactive)
O=C1CCCC=CC[C@H]2C=C(Cl)C(=O)C2=CC[C@H](CCCCC(F)(F)F)OC(=O)CCCC=CC[C@H]2C=C(Cl)C(=O)C2=CC[C@H](CCCCC(F)(F)F)OC(=O)CCCC=CC[C@H]2C=C(Cl)C(=O)C2=CC[C@H](CCCCC(F)(F)F)O1	59.9% [6.25 µM] (inactive)
O=S(=O)(NCCCNc1nccc(-c2c(-c3ccc(F)cc3)nc3sccn23)n1)c1ccc2ccccc2c1	51.8% (inactive)

Structure (SMILES)	growth
CCCCCN1C=C/C(=C\C(=O)N(C)c2ccc(OC(F)(F)F)cc2)c2ccccc21	80.4% (inactive)
CN(C)C(=S)SCN1C(=O)c2ccc([N+](=O)[O-])cc2S1(=O)=O	88.4% (inactive)
COc1ccccc1CNCCCCCCCCCCCCN1C(=O)c2ccc3c4c(ccc(c24)C1=O)C(=O)N(CCCCCCCCCCCCNCc1ccccc1OC)C3=O	-8.04% (active)
O=C(N/N=C/c1cc(Cl)ccc1O)C(=O)N/N=C/c1cc(Cl)ccc1O	61.3% (inactive)
CCCCCCCC/C=C\CCCCCCCCOc1ccccc1CC(=O)NCC[N+]1(C)CCOCC1	65.3% (inactive)
O=C1c2c(c3c4cccnc4[nH]c3c3ccc4ccccc4c23)C(=O)N1CCN1CCOCC1	62.8% (inactive)
NC(=N\N=C/Cc1ccccc1)/C(N)=N\N=C\Cc1ccccc1	112% (inactive)
CN(C)c1nc2c(N)ncnc2n1C1OC(CO)C(O)C1O (stereo not given)	102% (inactive)
COC(=O)c1cc(-c2cccs2)c(C#N)c(N)c1C#N	80.8% (inactive)
O=C1/C(=C/c2ccc(Cl)c(Cl)c2)CN(C(=O)C(Cl)Cl)C/C1=C\c1ccc(Cl)c(Cl)c1	-52.5% (active)
CCN(CC)S(=O)(=O)c1cccc(-c2ccc3c(NC(=O)C4CC4)n[nH]c3c2)c1	6.55% [6.25 µM] (active)
N#CSCc1cc(Cl)c(CSC#N)cc1Cl	66% (inactive)
CCCCCCCCCCCCC1CCC(=O)O1 (stereo not given)	105% (inactive)
CC(=O)NC(Cc1ccccc1)C(=O)Oc1ccc2ccccc2c1 (stereo not given)	107% (inactive) and 119% (inactive)
Nc1ccc2c(c1)Cc1cc(Cl)c(Cl)cc1-2	34.4% (inactive)
CCN(CC)CCCCCCNc1cc(OC)cc2cccnc12	23.4% (inactive)
O=C(c1ccccc1O)N1CCCC1	94.1% (inactive)
OC(c1ccccc1)C(NCc1ccccc1)c1ccccc1 (stereo not given)	95.4% (inactive)
CCN1C(=O)/C(=c2\sc3n(c2=O)C2C(NN=3)N(CC)C(=S)N2CC)c2ccccc21 (stereo not given)	104% (inactive)
CC(C)(C)NC/C(=C\c1ccccc1)C(=O)c1ccccc1	-50.5% (active)
